Results published in the supplement of paper PMC9262897, “Low-cost anti-mycobacterial drug discovery using engineered E. coli” (Nature Communications, 2022).
Counter-ions that a name gives are not always drawn. ± gives the standard deviation of the averaged measurements.

How the values were obtained:
Assay in all cases: growth (OD600 after 10 h); higher = more growth (less inhibition)
[1] = tested on: E. coli TESEC Alr+ wild-type control; conditions: compound 0.1 mM; raw OD600 reference: median of DMSO wells 0.241, cell-free background 0.041
Description: (§1)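 TESEC Mtb Alr E. coli, or the Alr+ wild-type control, in 384-well plates with Prestwick library compounds at 0.1 mM and 1% DMSO, across arabinose induction levels of 1E3 to 1E7 nM. Growth is read as OD600 after 10 h at 37 °C in triplicate biological replicates.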

E. coli TESEC Mtb Alr [2] = conditions: compound 0.1 mM
Description: as §1

E. coli TESEC Mtb Asd = conditions: compound 0.1 mM
Description: (§2)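 TESEC E. coli strains in which the native enzyme is deleted and replaced by arabinose-inducible Mtb Asd, DapB, CysH or TrpD, each grown in its selective medium. Strains were screened against the Prestwick library at 0.1 mM and 1% DMSO in 384-well format at low and high arabinose induction. Growth is read as OD600 after 10 h in triplicate.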

E. coli TESEC Mtb DapB = conditions: compound 0.1 mM
Description: as §2

[3] = tested on: E. coli TESEC Alr+ wild-type control; conditions: compound 0.1 mM; raw OD600 reference: median of DMSO wells 0.49, cell-free background 0.052
Description: (§3)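 TESEC Mtb Alr E. coli (ΔaraC ΔtolC ΔentC Δalr ΔdadX, arabinose-inducible Mtb Alr) or the Alr+ wild-type control strain, grown in defined M9-fructose medium without D-alanine in 96-well plates with Prestwick library compounds at 0.1 mM and 1% DMSO. Low Alr induction is 0.1 µM arabinose and high induction is 10 mM arabinose.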

E. coli TESEC Mtb Alr [4] = conditions: compound 0.1 mM; remark: listed apart in the source
Description: as §3

[5] = arabinose 1000 nM, raw OD600 reference: median of DMSO wells 0.294, cell-free background 0.041
[6] = arabinose 10000 nM, raw OD600 reference: median of DMSO wells 0.264, cell-free background 0.041
[7] = arabinose 100000 nM, raw OD600 reference: median of DMSO wells 0.201, cell-free background 0.041
[8] = arabinose 1000000 nM, raw OD600 reference: median of DMSO wells 0.193, cell-free background 0.041
[9] = arabinose 10000000 nM, raw OD600 reference: median of DMSO wells 0.146, cell-free background 0.041
[10] = arabinose induction (level): High, raw OD600 reference: median of DMSO wells 0.331, cell-free background 0.041
[11] = arabinose induction (level): Low, raw OD600 reference: median of DMSO wells 0.417, cell-free background 0.041
[12] = arabinose induction (level): High, raw OD600 reference: median of DMSO wells […], cell-free background 0.041
[13] = arabinose induction (level): Low, raw OD600 reference: median of DMSO wells 0.227, cell-free background 0.041
[14] = arabinose 100 nM, raw OD600 reference: median of DMSO wells 0.413, cell-free background 0.052
[15] = arabinose 10000000 nM, raw OD600 reference: median of DMSO wells […], cell-free background 0.052

SMILES | growth [1] | growth (E. coli TESEC Mtb Alr [2]; [5]) | growth (E. coli TESEC Mtb Alr [2]; [6]) | growth (E. coli TESEC Mtb Alr [2]; [7]) | growth (E. coli TESEC Mtb Alr [2]; [8]) | growth (E. coli TESEC Mtb Alr [2]; [9]) | growth (E. coli TESEC Mtb Asd; [10]) | growth (E. coli TESEC Mtb Asd; [11]) | growth (E. coli TESEC Mtb DapB; [12]) | growth (E. coli TESEC Mtb DapB; [13]) | growth [3] | growth (E. coli TESEC Mtb Alr [4]; [14]) | growth (E. coli TESEC Mtb Alr [4]; [15])
CC(N/C(=N\C#N)Nc1ccncc1)C(C)(C)C (stereo not given) [Pinacidil] | 0.223 ± 0.015 | 0.274 ± 0.011 | 0.257 ± 0.0097 | 0.219 ± 0.0078 | 0.137 ± 0.0036 | 0.138 ± 0.0067 | 0.369 ± 0.037 | 0.412 ± 0.03 | 0.19 ± 0.012 | 0.232 ± 0.022 | 0.446 ± 0.031 | 0.405 ± 0.012 | 0.359 ± 0.036
COc1ccc(CC2c3cc(OC)c(OC)cc3CC[N+]2(C)CCC(=O)OCCCCCOC(=O)CC[N+]2(C)CCc3cc(OC)c(OC)cc3C2Cc2ccc(OC)c(OC)c2)cc1OC (stereo not given) [Atracurium besylate] | 0.177 ± 0.0075 | 0.271 ± 0.013 | 0.25 ± 0.011 | 0.174 ± 0.014 | 0.127 ± 0.0067 | 0.137 ± 0.006 | 0.283 ± 0.059 | 0.398 ± 0.037 | 0.171 ± 0.017 | 0.218 ± 0.05 | 0.431 ± 0.027 | 0.416 ± 0.014 | 0.336 ± 0.06
O=P(O)(O)C(O)(Cc1cccnc1)P(=O)(O)O [Risedronic acid monohydrate] | 0.247 ± 0.0087 | 0.2984 ± 0.0028 | 0.265 ± 0.0074 | 0.191 ± 0.0063 | 0.196 ± 0.0097 | 0.156 ± 0.0062 | 0.278 ± 0.053 | 0.376 ± 0.05 | 0.192 ± 0.014 | 0.26 ± 0.052 | 0.608 ± 0.083 | 0.426 ± 0.015 | 0.277 ± 0.011
O=C(O)Cc1cc(I)c(Oc2ccc(O)c(I)c2)c(I)c1 [Tiratricol, 3,3',5-triiodothyroacetic acid] | 0.0409 ± 0.00083 | 0.0428 ± 0.0019 | 0.04123 ± 0.00021 | 0.0442 ± 0.0023 | 0.0408 ± 0.00017 | 0.0558 ± 0.002 | 0.057 ± 0.0056 | 0.06 ± 0.0072 | 0.0676 ± 0.0044 | 0.108 ± 0.09 | 0.0593 ± 0.0022 | 0.167 ± 0.087 | 0.05437 ± 0.00015
c1ccc(CN(CC2=NCCN2)c2ccccc2)cc1 [Antazoline hydrochloride] | 0.2355 ± 0.0022 | 0.279 ± 0.02 | 0.254 ± 0.0091 | 0.194 ± 0.021 | 0.167 ± 0.0018 | 0.14 ± 0.0039 | 0.355 ± 0.017 | 0.441 ± 0.017 | 0.185 ± 0.01 | 0.225 ± 0.043 | 0.5 ± 0.083 | 0.412 ± 0.0059 | 0.364 ± 0.015
CC[C@H]1OC(=O)C[C@@H](O)[C@H](C)[C@@H](O[C@@H]2O[C@H](C)[C@@H](O[C@H]3C[C@@](C)(O)[C@@H](O)[C@H](C)O3)[C@H](N(C)C)[C@H]2O)[C@@H](CC=O)C[C@@H](C)C(=O)/C=C/C(C)=C/[C@@H]1CO[C@@H]1O[C@H](C)[C@@H](O)[C@@H](OC)[C@H]1OC [Tylosin] | 0.04133 ± 5.8e-05 | 0.0588 ± 0.0023 | 0.0397 ± 0.00017 | 0.0503 ± 0.0012 | 0.03953 ± 0.00032 | 0.0429 ± 0.0013 | 0.0667 ± 0.004 | 0.0597 ± 0.0035 | 0.0739 ± 0.0012 | 0.0754 ± 0.0056 | 0.0591 ± 0.00044 | 0.249 ± 0.12 | 0.0521 ± 0.00046
CC(C)NC[C@@H](O)COc1ccc(CC(N)=O)cc1 [(R)-(+)-Atenolol] | 0.255 ± 0.004 | 0.322 ± 0.019 | 0.262 ± 0.012 | 0.221 ± 0.013 | 0.1771 ± 0.00066 | 0.161 ± 0.0073 | 0.485 ± 0.012 | 0.442 ± 0.033 | 0.243 ± 0.059 | 0.25 ± 0.017 | 0.546 ± 0.038 | 0.405 ± 0.019 | 0.342 ± 0.012
CN1CCCN=C1/C=C/c1cccc(O)c1 [Oxantel pamoate] | 0.216 ± 0.016 | 0.303 ± 0.013 | 0.236 ± 0.0088 | 0.226 ± 0.039 | 0.141 ± 0.0019 | 0.189 ± 0.0049 | 0.282 ± 0.051 | 0.258 ± 0.009 | 0.1953 ± 0.0019 | 0.218 ± 0.019 | 0.496 ± 0.038 | 0.405 ± 0.011 | 0.326 ± 0.013
CN(C)[C@@H]1C(=O)C(C(=O)NCNCCCC[C@H](N)C(=O)O)=C(O)[C@@]2(O)C(=O)C3=C(O)c4c(O)cccc4[C@@](C)(O)[C@H]3C[C@@H]12 [Lymecycline] | 0.178 ± 0.0022 | 0.221 ± 0.0059 | 0.18 ± 0.011 | 0.204 ± 0.016 | 0.0804 ± 0.0073 | 0.101 ± 0.0033 | 0.12 ± 0.0094 | 0.159 ± 0.0077 | 0.0866 ± 0.01 | 0.152 ± 0.0064 | 0.329 ± 0.017 | 0.312 ± 0.031 | 0.0693 ± 0.0019
N[C@@H]1CCCCN(c2c(F)cc3c(=O)c(C(=O)O)cn(C4CC4)c3c2Cl)C1 [Besifloxacin hydrochloride] | 0.04153 ± 0.00035 | 0.0427 ± 0.002 | 0.0401 ± 0.00026 | 0.0447 ± 0.0037 | 0.0402 ± 0.00095 | 0.0414 ± 0.0011 | 0.0501 ± 0.0019 | 0.0463 ± 0.00069 | 0.0491 ± 0.0014 | 0.0491 ± 0.001 | 0.0537 ± 0.00057 | 0.05447 ± 0.00045 | 0.053 ± 0.0011
Cc1cc(=O)n(-c2ccccc2)n1C [Antipyrine] | 0.252 ± 0.0043 | 0.294 ± 0.014 | 0.257 ± 0.0094 | 0.221 ± 0.013 | 0.176 ± 0.0026 | 0.1436 ± 0.0012 | 0.305 ± 0.04 | 0.371 ± 0.014 | 0.191 ± 0.0076 | 0.204 ± 0.0077 | 0.474 ± 0.062 | 0.412 ± 0.0087 | 0.379 ± 0.026
Cc1cc(C2CCCCC2)n(O)c(=O)c1 [Ciclopirox ethanolamine] | 0.04347 ± 0.00021 | 0.04303 ± 5.8e-05 | 0.03957 ± 0.00035 | 0.0447 ± 0.00064 | 0.03987 ± 0.00012 | 0.0504 ± 0.00059 | 0.0544 ± 0.0014 | 0.0525 ± 0.0041 | 0.0626 ± 0.011 | 0.05427 ± 0.00029 | 0.0666 ± 0.0021 | 0.0481 ± 0.00095 | 0.0634 ± 0.0046
CCC(=O)O[C@]1(C(=O)CCl)[C@@H](C)C[C@H]2[C@@H]3CCC4=CC(=O)C=C[C@]4(C)[C@@]3(F)[C@@H](O)C[C@@]21C [Clobetasol propionate] | 0.148 ± 0.0028 | 0.19 ± 0.034 | 0.186 ± 0.011 | 0.161 ± 0.01 | 0.0968 ± 0.0071 | 0.156 ± 0.0017 | 0.264 ± 0.097 | 0.178 ± 0.017 | 0.145 ± 0.019 | 0.169 ± 0.021 | 0.326 ± 0.017 | 0.407 ± 0.015 | 0.122 ± 0.05
C[C@@H]1[C@H](O)[C@@H](C)/C=C/C=C/C=C/C=C/C=C/C=C/C=C/[C@H](O[C@@H]2O[C@H](C)[C@@H](O)[C@H](N)[C@@H]2O)C[C@@H]2O[C@](O)(C[C@@H](O)C[C@@H](O)[C@H](O)CC[C@@H](O)C[C@@H](O)CC(=O)O[C@H]1C)C[C@H](O)[C@H]2C(=O)O [Amphotericin B] | 0.316 ± 0.0027 | 0.33 ± 0.0067 | 0.27 ± 0.0035 | 0.345 ± 0.0081 | 0.182 ± 0.0098 | 0.261 ± 0.0027 | 0.416 ± 0.042 | 0.504 ± 0.026 | 0.208 ± 0.019 | 0.237 ± 0.046 | 0.532 ± 0.087 | 0.433 ± 0.022 | 0.478 ± 0.027
CCN(CC)CCCC(C)Nc1ccnc2cc(Cl)ccc12 (stereo not given) [Chloroquine diphosphate] | 0.236 ± 0.0047 | 0.338 ± 0.0096 | 0.2486 ± 0.0011 | 0.235 ± 0.025 | 0.176 ± 0.0044 | 0.163 ± 0.0047 | 0.253 ± 0.047 | 0.246 ± 0.029 | 0.201 ± 0.026 | 0.226 ± 0.047 | 0.549 ± 0.065 | 0.412 ± 0.014 | 0.328 ± 0.02
